Compound activity deposited in PubChem by National Center for Advancing Translational Sciences (NCATS).
Shiga inhibitor = blocks Shiga toxin action in Vero cells; AID 2315; Vero cells, Shiga toxin protein synthesis inhibition reporter; inhibition, % at 38.7 µM; hit rate 9.2% among 290,000; in the data active means inhibition mostly above about 28%, no sharp cut-off; inactive means mostly below about 43%; further: 0% is about no effect
TbPYK inhibitor = blocks Trypanosoma brucei pyruvate kinase; Potency, µM (series often up to 76.8 µM), inactives show at the highest dose activity, negative = inhibition, actives largely listed as inhibitors; TbPYK enzyme, Kinase-Glo Plus ATP luminescence, 45 min; hit rate 0.12% among 410,000; Q57TT1; further: potency means the concentration at half of the fitted maximal effect; on the % scale 0 is the no-effect control and ±100 the full control effect; nearly all actives have a fitted effect of over 50% in size
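Enzyme and substrate buffer are dispensed first and compound is pin-transferred. ADP at 130 uM final then starts the reaction, which runs 45 min at room temperature. Detection reagent is added for 10 min before luminescence is imaged.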
RE007 growth inh = less growth of the S. pombe RE007 Vpr strain; S. pombe RE007 Vpr strain, BacTiter-Glo ATP luminescence, 24 h; Potency, µM (doses to about 92.2 µM), without a hit: at the top dose activity change, negative = less growth, usual class: inhibitors; hit rate 0.21% among 360,000; active means well fitted falling curve with a large enough effect; inconclusive means small, poorly fitted or top-dose-only effect; inactive means no such curve, though single readings can be large or run the other way; further: potency means the concentration at half of the fitted maximal effect; on the % scale 0 is the no-effect control and ±100 the full control effect; nearly all actives have a fitted effect of over 50% in size
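Fission yeast RE007 carrying one integrated HIV-1 vpr copy, seeded at OD 0.01 in PMG+AL medium with 23 nL pinned compound. Grown 24 h at 30 degrees; viability read by BacTiter-Glo luminescence after 5 min.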
CHX counter = counter-screen for Shiga toxin inhibitors: cycloheximide protein synthesis inhibition. hit rate 12% among 300,000. cell reporter, cycloheximide protein synthesis inhibition counterscreen. max response, %; in the data active means max response mostly above about 13%, no sharp cut-off; inactive means mostly below about 14%; further: read at 38.3 µM for the half of the compounds with a filed dose; 0% is about no effect
LmPK inh = inhibitors of Leishmania mexicana pyruvate kinase. Q27686. purified LmPK, Kinase-Glo ATP luminescence, 1 h. Potency, µM (top dose mostly 57.5 µM), for inactives: top-dose activity change, negative = inhibition, most hits filed as inhibitors. hit rate 0.37% among 290,000. AID 1721; further: potency means the concentration at half of the fitted maximal effect; on the % scale 0 is the no-effect control and ±100 the full control effect
Target sequence (Q27686 whole entry, looked up): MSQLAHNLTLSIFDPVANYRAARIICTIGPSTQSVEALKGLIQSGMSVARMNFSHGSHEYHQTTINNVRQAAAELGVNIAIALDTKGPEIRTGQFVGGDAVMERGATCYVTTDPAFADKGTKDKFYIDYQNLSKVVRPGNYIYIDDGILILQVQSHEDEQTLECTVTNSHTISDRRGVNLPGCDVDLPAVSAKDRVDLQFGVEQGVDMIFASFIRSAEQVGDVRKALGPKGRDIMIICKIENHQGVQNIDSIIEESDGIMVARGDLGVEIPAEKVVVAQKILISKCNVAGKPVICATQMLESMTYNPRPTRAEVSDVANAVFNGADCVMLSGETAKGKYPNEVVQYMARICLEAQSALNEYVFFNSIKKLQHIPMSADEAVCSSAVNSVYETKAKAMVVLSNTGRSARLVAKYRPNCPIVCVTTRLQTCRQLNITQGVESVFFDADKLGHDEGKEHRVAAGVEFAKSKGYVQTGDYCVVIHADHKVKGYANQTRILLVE
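Kinase-Glo luminescence read after 1 h RT reaction of 0.1 nM LmPK with 0.5 mM PEP and 0.1 mM ADP. Activity scaled between uninhibited and enzyme-free controls.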
Giardia FBPA inh = inhibitors of Giardia lamblia fructose-1,6-bisphosphate aldolase; hit rate 0.71% among 290,000; AID 2451; purified Giardia FBPA; Potency, µM (series often up to 59.6 µM), inactives show top-dose activity, negative = inhibition, usual class: inhibitors; A8B2U2; further: potency means the concentration at half of the fitted maximal effect; on the % scale 0 is the no-effect control and ±100 the full control effect; nearly all actives have a fitted effect of over 55% in size
Target sequence (A8B2U2 whole entry, looked up): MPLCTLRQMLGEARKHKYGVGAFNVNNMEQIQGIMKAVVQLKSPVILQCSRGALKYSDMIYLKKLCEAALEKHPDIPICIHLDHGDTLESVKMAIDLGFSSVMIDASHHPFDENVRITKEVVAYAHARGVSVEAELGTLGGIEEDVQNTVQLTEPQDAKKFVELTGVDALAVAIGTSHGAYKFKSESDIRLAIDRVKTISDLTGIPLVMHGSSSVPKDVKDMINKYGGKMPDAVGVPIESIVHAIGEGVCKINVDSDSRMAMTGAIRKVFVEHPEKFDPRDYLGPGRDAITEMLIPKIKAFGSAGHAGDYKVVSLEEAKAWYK
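Giardia FBPA (40 nM reagent) was preincubated 10 min at RT with compound (up to 57.5 uM final), then substrate plus GAPDH/TPI/NAD/arsenate coupling system with diaphorase/resazurin was added; resorufin fluorescence (525/598 nm) was read after 20 min.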
* hit, by the source's call; ? = inconclusive; / = not tested or not shown; + = active, no number; [ ] = dose if it differs, or a comment. Many of the other results were omitted from the sample, so hits are more common in it than they were. Unless noted, the call rests on the fitted dose curve; in most records, active means well fitted curve in the direction sought with a large enough effect; inconclusive means small, poorly fitted or top-dose-only effect, or another doubt; inactive means no such curve, though single readings can be large; an effect the other way counts as inactive or inconclusive.

SMILES | Shiga inhibitor | TbPYK inhibitor | RE007 growth inh | CHX counter | LmPK inh | Giardia FBPA inh
O=C(C=Cc1ccc2c(c1)OCO2)C=Cc1ccc2c(c1)OCO2 | / | -2.8% | -19.8% | / | / | /
Cc1ccc2oc(C(=O)Nc3c(C(=O)c4ccc(C)c(F)c4)oc4ccccc34)cc(=O)c2c1 | / | -0.6% | / | / | / | /
O=C(Nc1ccc(Cl)cc1C(F)(F)F)c1ccccc1Cl | 38.3 | -3.8% | 2.9% | 12.7* | -1.6% | -0.3%
CCCCCCCCCCCCC/C=C/[C@@H](O)[C@H](CO)NC(=O)CCCCCCCCCCCCCCC | / | / | / | / | / | -5.5%
COCCn1c(SCc2nc3ccccc3s2)nc2ccccc21 | 146.7* | -10.2% | 11.8% | 36.7* | -3.7% | -6.8%
CC(C)(C)C(=O)O/N=C(\N)c1ccc(-c2csnn2)cc1 | 78.3* | -2.3% | -5.7% | 44.6* | 1.7% | -0.2%
COCC(=O)N1CCc2nc(-c3ccccc3)c3c(c2C1)CO[C@@H](C)C3 | / | / | / | / | -2.5%[11.5 µM] | 2.8%[12.9 µM]
O=C(NCCCc1ccccc1)c1cccc([N+](=O)[O-])c1 | 33.9 | -5.3% | -22.4% | 22.0* | 2.3% | -0.3%
N/C(=N\OC(=O)c1ccc(Cl)cc1[N+](=O)[O-])c1ccccn1 | 117.5* | -11.4% | -16.4% | 48.5* | -9.9% | -1.8%
CCOC(=O)C1OC1C(=O)N[C@@H](CC(C)C)C(=O)NCCC(C)C (some centres not stated) | -1.6 | / | / | -4.9 | / | 0.2%
COC(=O)c1c(Oc2ccc(OC)cc2)nnc(-c2ccccc2)c1-c1ccccc1 | / | 0.3% | / | / | / | /
O=C(NC1CCCC1)c1cccnc1N1CCCCCC1 | 13.7 | 0.3% | 8.9% | -2.2 | -1.4% | 3.3%
COc1ccc(CCNC(=O)c2nc(SCc3ccc(C)cc3)ncc2Cl)cc1OC | / | -10.3% | / | / | / | /
O=C1CCC(/C=C/c2ccccc2)=NN1 | 16.9 | 2.8% | 7.1% | 17.2* | -14.5% | 8.3%
Cc1ccc(NC(=O)C(C)SCc2ccccc2)cc1 (configuration not stated) | 82.1* | -6.5% | -14.4% | 30.4* | 5.4% | 1.6%
CC(=O)c1cc2c(cc1NC(=O)CSc1nc3ccccc3[nH]1)OCO2 | -18.6 | / | / | -0.8 | 4.2% | 3.7%
Clc1ccc(-c2cn3nc4c(nc3n2)CCCC4)cc1 | 87.7* | -8.8% | 1.2% | 37.1* | 14.1µM* | ?
O=C(COc1ccccc1)Nc1ccccc1NS(=O)(=O)c1cccs1 | 17.5 | -2.3% | 16.0% | -2.4 | 1.2% | 12.0%
CC(=O)N1c2ccccc2CC1C(=O)N1CCN(c2cc(Cl)ccc2C)CC1 (configuration not stated) | / | 0.7% | / | / | / | /
CCOC(=O)c1ccc(NC(=O)C(C)N(c2ccc(OCC)cc2)S(C)(=O)=O)cc1 (configuration not stated) | / | -7.1% | / | / | / | /
O=C(Nc1ccc(-c2csc(-c3ccccc3)n2)cc1)c1ccccc1Cl | 23.6 | -13.7% | -10.0% | 3.3 | 2.0% | /
COc1ccc(NC(=O)N2CCCC3(CCN(C(C)=O)CC3)C2)cc1 | / | 4.4% | / | / | / | -0.2%
Cc1ccc(N=CC=C2OC(C)(C)C(C)(C)O2)c(C)c1 | 33.7 | 18.2% | -7.5% | 10.1 | 1.2% | 4.9%
COc1ccc(NC(=O)c2nn(C)cc2[N+](=O)[O-])cc1 | 35.0 | -4.2% | -5.6% | 15.4* | -15.6% | 6.9%
CCOc1ccccc1CSc1nc2ccccc2[nH]1 | 21.8 | 0.2% | -6.2% | 19.4* | 0.7% | 1.4%
SMILES | Shiga inhibitor | TbPYK inhibitor | RE007 growth inh | CHX counter | LmPK inh | Giardia FBPA inh
COc1ccc(-n2c(-c3cccc(F)c3)nc3c(cnn3-c3ccc(C)cc3)c2=O)cc1 | / | 0.5% | / | / | / | /
CSC(=NNC(=O)c1ccc(O)cc1)SC | 41.6* | -14.5% | 4.3% | 19.6 | ? | -3.4%
CCOC(=O)c1ccc2ncc(-c3ccccc3)nc2c1 | 122.8* | 6.0% | -11.2% | 45.7* | -8.7% | 1.3%
COc1cc(C(=O)NCCOc2cccc3cccnc23)cc(OC)c1OC | 20.7 | 0.7% | 28.5% | 5.9 | 8.1% | 3.4%
CC(C)c1onc(C(=O)Nc2ccc3c(c2)OCO3)c1[N+](=O)[O-] | 52.1* | 8.1% | -27.9% | 33.1* | -2.1% | /
CC1(NC(=O)N2CCCCC2)CCS(=O)(=O)C1 (configuration not stated) | 18.3 | 0.9% | -10.7% | 0.6 | 0.4% | -1.0%
Cc1ccc(/C(N)=N/OC(=O)c2cccs2)cc1 | 37.2* | 5.0% | ? | 39.0* | ? | 1.5%
CCC(=O)N1CCc2nc(-c3ccccc3)sc2C1 | 69.4* | 4.0% | -2.8% | 24.9* | -1.6% | -11.2%
Cc1cc(C(=O)N/N=C/c2ccc3c(c2)OCO3)c(C)o1 | 54.8* | 3.8% | ? | 42.3* | 14.1µM* | -3.3%
Cc1ccc(C)n1-c1ccc(C(=O)NN=C2CCCC2)cc1 | 25.8 | -14.4% | 10.9% | 7.9 | 0.2% | -7.3%
COc1ccccc1OCC(=O)OC/C(O)=C(\C#N)c1nc2ccccc2[nH]1 | 10.1 | -11.0% | -9.5% | 15.6* | -1.0% | -2.4%
Cc1nnc(NC(=O)C2(c3ccccc3)CCOCC2)s1 | -4.8 | -2.0% | 5.8% | -5.0 | -6.9% | 2.1%
CCc1cc2cc(C(=O)Nc3ccccc3F)sc2s1 | 96.6* | -0.2% | 3.3% | 29.7* | 0.4% | -1.5%
C=Cc1ccc(COc2ccc3oc(-c4ccccc4)c(C(=O)OCC)c3c2)cc1 | / | 0.9% | / | / | / | /
O=c1n(Cc2cc3c(cc2Cl)OCO3)c(=O)n2n1CC[C@H]1/C(=N\OC[C@@H](O)COCc3ccco3)[C@H]3O[C@@H]3[C@@H](O)[C@@H]12 | / | / | / | / | / | -0.4%[12.9 µM]
CC(C)(C)c1ccc(C(=O)Nc2ccc(F)cc2)s1 | 70.7* | -9.1% | 0.2% | 39.5* | -6.9% | -28.7%
COc1ccc(NC(=O)c2coc(C)c2)cc1 | 54.0* | -0.8% | -12.4% | 29.2* | 0.2% | 2.5%
O=C(ONC1=NCCCCC1)c1c(F)cccc1F | -3.1 | -11.9% | -5.2% | 18.2* | -4.1% | 8.5%
Cc1snc(SCC(=O)c2ccc([N+](=O)[O-])cc2)c1C#N | 63.8* | 35.5µM* | ? | 29.8* | -1.8% | ?
Cc1ccc(/C(O)=C2/C(=O)C(=O)N(c3ccccn3)C2c2ccc(F)cc2)cc1 (configuration not stated) | 66.5 | 2.7% | -15.2% | 19.4* | 3.9% | -4.9%
CNc1ccc(-c2nc3ccccc3s2)cc1 | -8.4 | / | / | -17.6 | / | -17.3%
O=C(Nc1nc2c(Cl)c(Cl)ccc2s1)C1CC1 | 27.6* | -0.7% | 0.0% | 25.2* | 0.4% | -5.0%
COc1ccc(C(=O)N/N=C/C(Br)=C/c2ccccc2)cc1 | 60.0* | 1.4% | -17.9% | 31.3* | 0.3% | -9.7%
COc1ccccc1C(=O)Nc1ccc2ccccc2c1 | / | 3.5% | ? | / | / | /
CN(CCCCN1CCOCC1)Cc1nc(-c2ccc3c(c2)OCO3)no1 | 19.7 | -2.5% | 4.8% | 9.5* | 1.9% | 4.5%
COc1ccccc1C(=O)OCC(=O)NC1CCCC1 | 63.7* | -6.8% | -2.2% | 61.0* | -4.4% | -2.9%
O=C(Nc1ccccc1)O[C@@H]1C[C@H]2CCCC(=O)N3CC[C@@H](C1)[C@@H]23 | / | -9.8% | -17.3% | / | / | /
